The results in this text go back to the supplement of paper PMC7866885, “A novel bicyclic 2,4-diaminopyrimidine inhibitor of Streptococcus suis dihydrofolate reductase” (PeerJ, 2021).

± gives the standard deviation.

Assay [1] has as its system Streptococcus suis HE06. Briefly: percent growth relative to DMSO control; higher = less growth inhibition. The note with it: 10 µM; incubation time 18 h. As to the method:
(§1)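 CLSI broth microdilution: 5x10^4 CFU of Streptococcus suis (strain P1/7 or HE06) incubated with 10 µM Pathogen Box compound in cation-adjusted Mueller Hinton broth, 37 °C, 5% CO2, 18 h. Growth read as OD600 and expressed as percent of the DMSO-treated control (100%); mean ± SD of three independent experiments.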

For assay [2], the system named is Streptococcus suis P1/7. The assay is described as above. The note with it: 10 µM; incubation time 18 h. As to the method: as §1

As for `CS(=O)(=O)c1ccc(C(=O)N(CC2CCCO2)c2nc3ccccc3s2)cc1[N+](=O)[O-]` (stereo not given), the values for the percent growth in assay [1] and in assay [2] were 91.7 ± 7.5% and 108 ± 18%, respectively.
For `Nc1ncnc2c1ncn2C[C@@H](O)[C@@H](O)C(=O)O` the same measures were 75.9 ± 17% and 87.3 ± 15%.
For the compound `c1ccc(-c2cc(N3CCCCC3)c3ccccc3n2)nc1`, the percent growth in assay [1] is 0.646 ± 1.1%; in assay [2], 0.354 ± 0.61%.
For `c1ccc(Oc2ccc(-c3cc(CN4CCOCC4)[nH]n3)cc2)cc1` the same measures were 90.8 ± 3.9% and 95.7 ± 15%.
For `COc1ccc(C(=N)N)cc1-c1cn(-c2ccc(C(=N)N)cc2)nn1` the same measures were 105 ± 42% and 75.7 ± 2.9%.
For `O=C(NC1CC1)c1ccc(CSCc2ccccc2Cl)o1` the same measures were 83.2 ± 21% and 65.8 ± 24%.
As to `CC(C)(C)n1nc(Cc2cccc3ccccc23)c2c(N)ncnc21`, the percent growth came out at 90.1 ± 3.1% in assay [1] and 87.7 ± 16% in assay [2].
For `COc1ccc2nccc(NC(=O)C3CCN(CCc4ccc(Cl)cc4)CC3)c2n1` the same measures were 74.3 ± 59% and 28.6 ± 47%.
For `O=C(c1ccco1)N(CCCn1ccnc1)c1nc2c(Cl)cccc2s1` the same measures were 36.6 ± 38% and 34.1 ± 59%.
Turning to `CCCc1ccc(S(=O)(=O)Nc2ccc(CN3CCN(CC4CC4)CC3)cc2)cc1`, the percent growth in assay [1] was determined as 88 ± 15%; in assay [2], 94.1 ± 34%.
For `COc1cc(C2=NCCN2)cc2cc(-c3ccc(C4=NCCN4)cc3)oc12` the same measures were 106 ± 34% and 83.2 ± 17%.
On to `Nc1ncnc2c1c(Cc1cccc3ccccc13)nn2CC1CCNCC1`, for which the percent growth in assay [1] came out at 105 ± 44%; in assay [2], 75 ± 5.4%.
`O=C(Nc1c(O)cccc1-c1nc2c(C(=O)O)cccc2o1)c1cc(-c2ccccc2)on1`: the percent growth in assay [1] was 61.5 ± 26%; in assay [2], 11.1 ± 6.9%.
For `CCC(C)NC(=O)c1ccc(NC(=O)C2(c3ccccc3)CCCC2)cc1` (stereo not given) the same measures were 105 ± 27% and 78.1 ± 25%.
For `O=C(c1ccc(F)cc1)N(CCNc1ccccc1)c1ccccc1` the same measures were 106 ± 17% and 122 ± 66%.
For `CCOC(=O)NC(=O)c1ccsc1NC(=O)c1nc2ccccc2s1` the same measures were 0.167 ± 0.2% and 5.08 ± 8.2%.
Turning to `CS(=O)(=O)c1cccc(-c2cnc3[nH]cc(-c4ccc(CCC(=O)O)cc4)c3c2)c1`, the percent growth in assay [1] was determined as 68.7 ± 5.5%; in assay [2], 52.9 ± 34%.
For `O=C(Nc1nnc(-c2ccc(Cl)s2)o1)c1ccc(Cl)s1` the same measures were 1.06 ± 1.1% and 3.26 ± 4.9%.
As to `COc1cccc(NC(=O)c2c(NC(=O)c3cccnc3)sc3c2CCC3)c1`, the percent growth in assay [1] stood at 98.2 ± 24%; in assay [2], 86.6 ± 15%.
`COc1ccc(Cn2cnc3c(-c4ccco4)nc(Cl)nc32)cc1`: the figures for the percent growth in assay [1] and in assay [2] were 88.5 ± 13% and 102 ± 42%, respectively.
For `CC(C)(C)C(=O)N(CCCCCCN1C[C@H](O)[C@@H](O)[C@H](O)[C@H]1CO)C1CCCCCC1` the same measures were 122 ± 27% and 130 ± 56%.
For `Cn1c(=O)c2c(S(C)(=O)=O)snc2n(C)c1=O` the same measures were 40.1 ± 32% and 93 ± 120%.
For `CC(Oc1ccccc1)C(=O)Nc1nc(-c2ccccn2)cs1` (stereo not given) the same measures were 2.67 ± 2.8% and 2.35 ± 2.4%.
On to `CO[C@@H](C(=O)N1Cc2[nH]nc(NC(=O)c3ccc(N4CCN(C)CC4)cc3)c2C1)c1ccccc1`, for which the percent growth in assay [1] came out at 82.9 ± 11%; in assay [2], 86.3 ± 15%.
For `CN1CCC(NCc2cccc(-c3ccc(S(=O)(=O)NCc4ccccc4)cc3)c2)CC1` the same measures were 94.9 ± 28% and 70.3 ± 11%.
